High-throughput results from PubChem BioAssay.
Hits are enriched below; roughly 12% of the tested compounds scored in any of these assays.
Pf growth 96h – P. falciparum growth inhibition at 96 hour, primary screen for plastid delayed-death inhibitors; P. falciparum luciferase reporter growth, 96 h; Potency, µM (doses to about 28.7 µM), without a hit: top-dose activity change, negative = inhibition, hits mostly inhibitors; 320,000 compounds, 6.9% hits; AID 504834; also: % is scaled to controls: 0 for no effect and ±100 for the full control effect
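Infected RBCs, 2% Hct / 0.05% parasitemia final; luciferase-reporter P. falciparum; cpd 96 h, 37 C, 5% CO2; luciferase detection reagent; luminescence.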
SARS PLP yeast – inhibitors of SARS-CoV papain-like protease in yeast. S. cerevisiae expressing SARS-CoV PLpro, growth rescue. Potency, µM (doses to about 32.9 µM), for the others: at the top dose activity, positive = growth rescue, actives largely listed as activators. 330,000 compounds, 0.19% hits. AID 485353; calls by dose curve; also: 0% is about no effect; nearly all actives have a fitted effect of over 55% in size
Pf growth 48h – P. falciparum growth inhibition at 48 hours (one generation). P. falciparum luciferase growth in erythrocytes, 48 h. AID 504832. Potency, µM (top dose mostly 28.7 µM), for inactives: top-dose activity change, negative = inhibition, actives largely listed as inhibitors. 310,000 compounds, 5.9% hits; also: % is scaled to controls: 0 for no effect and ±100 for the full control effect
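Read-out is firefly luciferase luminescence from an integrated reporter in P. falciparum, so falling signal marks reduced parasite growth. Infected erythrocytes were at 2% hematocrit and 0.1% parasitemia (final) in Albumax-supplemented RPMI 1640.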
Sm TGR block – blocks Schistosoma mansoni thioredoxin glutathione reductase; 360,000 compounds, 3% hits; Q962Y6; purified TGR, DTNB reduction, TNB absorbance 405 nm; Potency, µM (titrated, usually from 114 µM), without a hit: at the highest dose activity change, negative = inhibition, usual class: inhibitors; also: % is scaled to controls: 0 for no effect and ±100 for the full control effect; nearly all actives have a fitted effect of over 60% in size
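First, TGR (20 nM dispensed) and NADPH were mixed with compound. Second, a 15 min room-temperature incubation followed. Third, further NADPH and then DTNB were added to start the reaction. Finally, TNB absorbance was monitored kinetically.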
* = called active by the depositor; ? = inconclusive; nt = no result shown; [ ] = another dose, or the depositor's remark. Unless noted, calls follow the shape of the dose curve; as a rule, active = well fitted curve in the direction sought with a large enough effect; inconclusive = small, poorly fitted or top-dose-only effect, or another doubt; inactive = no such curve, though single readings can be large; an effect the other way counts as inactive or inconclusive. Potency is read from the fitted curve at half-maximal effect.

SMILES	Pf growth 96h	SARS PLP yeast	Pf growth 48h	Sm TGR block
O=C(Nc1ccc2c(c1)CCCN2C(=O)c1ccco1)c1cc([N+](=O)[O-])ccc1Cl	?	2%	15µM*	-2%
COc1cccc(-c2nnc3sc(-c4ccc(Cl)cc4)nn23)c1	-10%	-1%	6%	5%
Cc1c(-c2ccc(Cl)cc2Cl)nc2ccccc2c1C(=O)NCCN1CCOCC1	?	1%	?	3%
CCCOc1ccc(C(=O)Nc2nc(C)c(Cc3ccc4c(c3)OCO4)s2)cc1	?	-4%	10µM*	6%
CC[N+](CC)(CC)CCOc1ccc(/C=C/c2ccccc2)cc1	0.74µM*	3%	0.29µM*	?
CCOc1ccc(N2CC(C(=O)NCCc3ccc(F)cc3)CC2=O)cc1 (centres undefined)	3%	0%	3%	-5%
O=C(Nc1ccccc1)c1ccc(Br)c(S(=O)(=O)N2CCCCC2)c1	nt	nt	nt	1%
Cc1cc(C)n(C(=O)N(c2ccccc2)c2ccccc2)n1	4%	1%	-4%	2%
Cc1ccc(Cn2cnc3nc4c(cc3c2=O)CC(C)CC4)cc1 (centres undefined)	nt	nt	nt	4%
O=C1CN(S(=O)(=O)c2cccc(Cl)c2Cl)c2ccccc2N1	20%	-1%	-3%	-6%
COc1ccccc1C(=O)NNC(=S)NC(=O)c1sc2ccccc2c1Cl	?	11%	12%	-11%
COc1ccc(Cl)cc1NC(=O)C1CCN(c2ncnc3c2nc2n3CCCCC2)CC1	nt	nt	nt	-3%
COCCCn1c(SCc2ccccc2)nc2cc(OC)c(OC)cc2c1=N	?	-6%	13µM*	-11%
CCN1C(=O)[C@H]2[C@@H](c3ccc(C)cc3)N3C(=O)N(c4cccc(F)c4)C(=O)[C@@]3(C)[C@H]2C1=O	84%	-3%	35%	-3%
O=C(CSc1n[nH]c(=O)n1Cc1ccco1)Nc1ccccc1Cl	4.7µM*	1%	?	-15%
CN(C(=O)COC(=O)c1cc(S(=O)(=O)N2CCOCC2)ccc1F)C1CCS(=O)(=O)C1 (centres undefined)	3%	-1%	-12%	-2%
CCn1cc(C(=O)Nc2ncccc2O)c(=O)c2cc(F)c(N3CCN(C(=O)c4ccco4)CC3)cc21	4.7µM*	-4%	?	?
COc1ccc(OC)c(NC(=O)CSc2nc3ccccc3cc2Cc2ccccc2)c1	6.6µM*	7%	?	-1%
O=C(Nc1cccc2ncccc12)c1ccc(Cl)cc1	6.6µM*	0%	?	1%
Cc1ccc(NC(=O)CCC(=O)N/N=C/c2ccc([N+](=O)[O-])o2)cc1C	1.9µM*	-5%	7.4µM*	-21%
CCCS(=O)(=O)c1nc(S(=O)(=O)c2ccc(C)cc2)c(NCc2ccccn2)s1	-20%	-4%	?	7.9µM*
O=C1CC(N(CCc2ccccc2)C(=S)Nc2cc(Cl)ccc2Cl)C(=O)N1c1c(Cl)cccc1Cl (centres undefined)	10µM*	-7%	?	1%
COc1cccc(CNC(=O)CSc2nc3ccccc3nc2Cc2ccc(C)cc2)c1OC	nt	nt	nt	-2%
CCOC(=O)C1CCN(C(c2ccccc2)c2c(O)cc(C)n(Cc3ccco3)c2=O)CC1 (centres undefined)	nt	nt	nt	8.9µM*
O=C1c2ccccc2C(=O)C1Cc1cccc2ccccc12	19%	0%	nt	56µM*
SMILES	Pf growth 96h	SARS PLP yeast	Pf growth 48h	Sm TGR block
Cc1cccc(C)c1NC(=O)CN1C(=O)c2cccc3cccc1c23	nt	nt	nt	1%
CCOC(=O)Cn1nnnc1C(CC)N(Cc1cccs1)Cc1cc2cc(C)ccc2[nH]c1=O (centres undefined)	37%	5%	nt	0%
Cn1c(=O)[nH]c2cc(-c3noc(-c4ccc(C#N)cc4)n3)ccc21	nt	nt	nt	8%
O=C(COc1ccc(Cl)cc1)NCCS(=O)(=O)N1CCN(c2ccccc2F)CC1	6%	10%	0%	1%
COc1cc(NC(=O)C2CCN(S(=O)(=O)c3c(C)noc3/C=C/c3cccs3)CC2)cc(OC)c1	nt	nt	nt	18%
CCOC(=O)c1c(/N=C/N(C)C)sc(/C=N/Nc2ccccc2)c1-c1ccc(Cl)cc1	3.3µM*	1%	13µM*	3%
CCCc1cc(=O)oc2cc(C)cc(OC(C)C(=O)NCc3cccnc3)c12 (centres undefined)	4.7µM*	-15%	8.3µM*	-2%
COc1cc(C)c(NC(=O)COc2cccc3c2OC(C)(C)C3)cc1OC	?	-3%	-19%	1%
Cc1ccc2c(C)c(C(=O)N3CCN(c4ncccn4)CC3)oc2c1C	4%	-9%	3%	0%
CC1Cc2cc(S(=O)(=O)NCCc3ccc(Cl)cc3)ccc2N1C(=O)C1CCC1 (centres undefined)	nt	nt	nt	2%
CC(=O)c1c(C)n(-c2cccc(C)c2)c2ccc(OC(=O)COc3ccccc3)cc12	nt	nt	nt	17%
CCC(=O)N1CCc2cc(S(=O)(=O)NCCc3ccc(S(N)(=O)=O)cc3)ccc21	?	26%	20%	-5%
CCOc1ccc(-c2cc3c(=O)n(Cc4nc(-c5ccc(OC(C)C)cc5)oc4C)ccn3n2)cc1Cl	nt	nt	nt	-7%
CC1CCN(C(=O)CSc2nc(-c3ccc(C(C)C)cc3)no2)CC1	nt	nt	nt	12%
O=C(Nc1ccc(C(=O)N2CCC(N3CCCC3)CC2)cc1)c1ccc(Br)o1	48%	0%	?	25µM*
Cn1c(=O)c(=O)n(C)c2cc(N3CCCC3)c(NC(=O)c3ccccc3Cl)cc21	nt	nt	nt	-1%
O=C1C=C(Nc2ccccc2C(=O)O)c2ccccc2C1=O	0%	-11%	-2%	?
CC(C)(C)c1ccc2c(S(=O)(=O)O)c(C(C)(C)C)ccc2c1	?	nt	-4%	nt
COc1ccc(C(c2c(NC(C)=O)sc3c2CCCC3)N2CCN(CCO)CC2)cc1OC (centres undefined)	?	0%	4.7µM*	-24%
CCc1ccccc1-n1ncc(C(=O)Nc2ccccc2OC)c1C	13µM*	-24%	12µM*	8%
CCCCN1C(=O)/C(=C/C=C/c2ccco2)C(=O)NC1=S	-15%	3%	-1%	4.5µM*
COc1ccc(NC(=O)C2CCCNC2=O)cc1 (centres undefined)	6.6µM*	1%	24%	-3%
COC(=O)Cc1ccc(OC(=O)CCS(=O)(=O)c2ccc(C)cc2)cc1	0%	nt	-20%	-17%
COc1cc(/C=C(/C#N)c2nc3ccccc3[nH]2)ccc1Oc1ncccc1[N+](=O)[O-]	?	-10%	15µM*	13%
O=C(CCN1C(=O)C2CCCCC2C1=O)N1CCN(S(=O)(=O)c2cccc(F)c2)CC1 (centres undefined)	?	-7%	-4%	56µM*
CCOC(=O)CCNC(=O)N1CCCC(N2CCN(c3ccc(OC)cc3)CC2)C1 (centres undefined)	2.9µM*	1%	-2%	1%
CC(C)(C)c1ccc(S(=O)(=O)N2CCN(CC(=O)NC(=O)NC3CCCCC3)CC2)cc1	2.9µM*	-1%	-21%	9%
COc1ccc(N(C)S(=O)(=O)c2cccc(C(=O)NC3CCCC3)c2)cc1	?	0%	10µM*	2%
CC1CN(CC(O)COC2CCC(C(C)(C)C)CC2)CC(C)O1 (centres undefined)	?	-10%	-23%	-4%
Clc1cccc(-c2nn3c(-c4ccncc4)nnc3s2)c1	13µM*	-2%	20%	-11%
